# Results taken from the antibiotic and cytotoxicity screens of Wong et al. (2023).
# Screen size: about 39,000 compounds; about 3,300 (8.5%) were called active. Shown is part of a subset that was picked to be rich in actives.
# Tested on: HepG2
# Assay: cytotoxicity call (relative viability < 0.9)
# Conditions: 10 µM
row,SMILES,cytotoxicity call
1,C[C@@H]1CN([C@H](C)CO)C(=O)Cc2cc(N(C)C)ccc2O[C@H]1CN(C)S(=O)(=O)c1ccc(Cl)cc1,inactive
2,C[C@@H]1CN([C@@H](C)CO)C(=O)c2cc(NC(=O)CCC(F)(F)F)ccc2O[C@@H](C)CCCCO[C@@H]1CN(C)Cc1ccc(C(F)(F)F)cc1,inactive
3,C[C@@H](NCCC(c1ccccc1)c1ccccc1)c1ccccc1,active
4,CO[C@H]1CN(C)C(=O)c2cc(NC(=O)C3CC3)ccc2OC[C@H](C)N(C(=O)CN2CCOCC2)C[C@H]1C,inactive
5,COc1ccc(S(=O)(=O)N(C)C[C@@H]2Oc3ccc(N(C)C)cc3C(=O)N([C@H](C)CO)C[C@@H]2C)cc1,inactive
6,C[C@@H]1CN([C@@H](C)CO)C(=O)c2cc(NC(=O)Nc3ccc(C(F)(F)F)cc3)ccc2O[C@@H](C)CCCCO[C@H]1CN(C)Cc1ccccc1,active
7,CNC[C@@H]1Oc2c(NS(=O)(=O)c3cn(C)cn3)cccc2C(=O)N([C@H](C)CO)C[C@@H]1C,inactive
8,O=C1c2c(O)ccc(O)c2C(=O)c2c(NCCNCCO)ccc(NCCNCCO)c21,active
9,CC(C)NC(=O)Nc1ccc2c(c1)CC(=O)N([C@H](C)CO)C[C@@H](C)[C@H](CN(C)C(=O)NC1CCCCC1)O2,inactive
10,C[C@H]1CN([C@@H](C)CO)C(=O)Cc2cc(NC(=O)Nc3cc(Cl)cc(Cl)c3)ccc2O[C@H]1CN(C)S(=O)(=O)c1ccc(Oc2ccccc2)cc1,active
11,CO[C@@H]1CN(C)C(=O)c2ccc(NS(C)(=O)=O)cc2OC[C@@H](C)N(C(=O)c2ccc3c(c2)OCO3)C[C@@H]1C,inactive
12,Cc1ccc(S(=O)(=O)Nc2ccc3c(c2)CC(=O)N([C@H](C)CO)C[C@H](C)[C@H](CN(C)Cc2ccc(-c4ccccc4)cc2)O3)cc1,active
13,C[C@H](CO)N1C[C@H](C)[C@@H](CN(C)S(C)(=O)=O)Oc2c(NC(=O)NC3CCCCC3)cccc2C1=O,inactive
14,O=C(Nc1ccc(Cl)cc1)Nc1ccc(Cl)c(Cl)c1,active
15,C[C@H]1CN([C@@H](C)CO)C(=O)Cc2cc(NC(=O)Cn3cnnn3)ccc2O[C@H]1CN(C)CC1CC1,inactive
16,COCC(=O)N1C[C@H](C)[C@@H](OC)CN(C)C(=O)c2cc(NC(=O)c3ccc(OC)cc3)ccc2OC[C@H]1C,inactive
17,C[C@H]1CN([C@@H](C)CO)C(=O)Cc2cc(NC(=O)CCC(F)(F)F)ccc2O[C@@H]1CN(C)Cc1ccc(Cl)c(Cl)c1,inactive
18,COc1ccc(COC[C@]23N=C4SCc5ccccc5C(=O)N4[C@H](c4ccccc4O2)[C@H]3CO[Si](C)(C)C(C)(C)C)cc1,inactive
19,CC(C)NC(=O)Nc1ccc2c(c1)CC(=O)N([C@@H](C)CO)C[C@@H](C)[C@H](CN(C)S(=O)(=O)c1ccc(Cl)cc1)O2,inactive
20,C[C@@H]1CN([C@@H](C)CO)C(=O)c2cc(NC(=O)Nc3ccc4c(c3)OCO4)ccc2O[C@@H](C)CCCCO[C@H]1CN(C)Cc1ccncc1,inactive
21,CC(C)NC(=O)Nc1ccc2c(c1)C(=O)N([C@H](C)CO)C[C@@H](C)[C@H](CN(C)Cc1ccc(Oc3ccccc3)cc1)O2,inactive
22,COc1ccc(S(=O)(=O)N(C)C[C@@H]2Oc3ccc(NC(=O)CCN4CCOCC4)cc3C(=O)N([C@H](C)CO)C[C@@H]2C)cc1,inactive

row,SMILES,cytotoxicity call
1,C[C@@H]1CCCCO[C@@H](CN(C)Cc2ccc(C(F)(F)F)cc2)[C@H](C)CN([C@@H](C)CO)C(=O)c2cc(NS(=O)(=O)c3ccc(Cl)cc3)ccc2O1,active
2,C[C@@H]1CN([C@H](C)CO)C(=O)c2cc(NC(=O)CCC(F)(F)F)ccc2O[C@@H](C)CCCCO[C@@H]1CN(C)C(=O)CCC(F)(F)F,inactive
3,C[C@@H]1CCCCO[C@@H](CN(C)Cc2ccc(Cl)c(Cl)c2)[C@@H](C)CN([C@H](C)CO)C(=O)c2cc(NC(=O)NC3CCCCC3)ccc2O1,inactive
4,C[C@H](CO)N1C[C@H](C)[C@H](CN(C)Cc2ccc(-c3ccccc3)cc2)Oc2ccc(NC(=O)Cc3ccccc3)cc2C1=O,active
5,Cc1cccc(C)c1Nc1nc2c(C)cc(C)c(C)c2s1,inactive
6,C[C@@H]1CN([C@H](C)CO)C(=O)c2cccc(NC(=O)Nc3ccc(C(F)(F)F)cc3)c2O[C@H]1CN(C)C(=O)NC1CCCCC1,active
7,COc1ccc(S(=O)(=O)Nc2ccc3c(c2)C(=O)N([C@@H](C)CO)C[C@@H](C)[C@H](CN(C)C(=O)Nc2c(C)noc2C)OCCCC[C@H](C)O3)cc1,inactive
8,C[C@H](CO)N1C[C@H](C)[C@@H](CN(C)C(=O)NC2CCCCC2)Oc2ccc(NC(=O)Nc3cccc4ccccc34)cc2C1=O,inactive
9,C[C@@H]1CN([C@@H](C)CO)C(=O)c2cc(NS(C)(=O)=O)ccc2O[C@@H](C)CCCCO[C@@H]1CN(C)S(=O)(=O)c1cn(C)cn1,inactive
10,NC(=O)NS(=O)(=O)c1ccc(N)cc1,inactive
11,C[C@@H]1CN([C@H](C)CO)C(=O)c2cccc(NC(=O)C3CCCCC3)c2O[C@H]1CN(C)Cc1ccc(Cl)c(Cl)c1,inactive
12,C[C@@H]1CN([C@H](C)CO)C(=O)Cc2cc(NC(=O)C3CCCCC3)ccc2O[C@H]1CN(C)Cc1ccc(Oc2ccccc2)cc1,inactive
13,CC(C)(C)[S@](=O)N1Cc2cc(C(=O)N[C@@H]3CCN(Cc4ccccc4)C3)nc(-c3cccc(-c4cccnc4)c3)c2[C@@H]1CCO,inactive
14,C[C@@H]1CCCCO[C@@H](CN(C)Cc2ccc3c(c2)OCO3)[C@H](C)CN([C@H](C)CO)C(=O)c2cc(NC(=O)NC3CCCCC3)ccc2O1,inactive
15,COc1ccc(CN(C)C[C@@H]2OCCCC[C@@H](C)Oc3ccc(NC(=O)Nc4ccc(C(F)(F)F)cc4)cc3C(=O)N([C@H](C)CO)C[C@H]2C)cc1,active
16,C[C@H](CO)N1C[C@H](C)[C@H](CN(C)C(=O)Nc2ccccc2)Oc2ccc(NC(=O)CCN3CCOCC3)cc2CC1=O,inactive
17,CNC(=O)C(=O)NCCc1c[nH]c2ccccc12,inactive
18,C[C@@H]1CN([C@H](C)CO)C(=O)c2cc(NC(=O)CCCN(C)C)ccc2O[C@@H](C)CCCCO[C@@H]1CN(C)Cc1ccc(C(F)(F)F)cc1,inactive
19,CO[C@@H]1CN(C)C(=O)c2ccc(NS(=O)(=O)c3ccccc3)cc2OC[C@H](C)N(C(=O)NC(C)C)C[C@@H]1C,inactive
20,COc1ccc(S(=O)(=O)N(C)C[C@H]2Oc3ccc(NS(=O)(=O)c4ccccc4)cc3C(=O)N([C@@H](C)CO)C[C@H]2C)cc1,inactive
21,C[C@H]1CN([C@@H](C)CO)C(=O)c2cc(NC(=O)Cn3cnnn3)ccc2O[C@H]1CN(C)Cc1ccc(Oc2ccccc2)cc1,inactive
22,COCCOC(=O)N1C(=O)[C@@]2(c3ccccc31)[C@H](C(=O)N1CCCCCCC1)[C@H]1C(=O)O[C@H](c3ccccc3)[C@H](c3ccccc3)N1[C@@H]2c1ccc(OCCO)cc1,inactive

row,SMILES,cytotoxicity call
1,C[C@H]1CCCCO[C@@H](CN(C)Cc2ccc(C(F)(F)F)cc2)[C@@H](C)CN([C@@H](C)CO)C(=O)c2cc(NS(C)(=O)=O)ccc2O1,inactive
2,CC(C)NC(=O)Nc1ccc2c(c1)C(=O)N([C@H](C)CO)C[C@H](C)[C@H](CN(C)S(=O)(=O)c1cccs1)O2,inactive
3,Cc1noc(C)c1NC(=O)N(C)C[C@H]1Oc2ccc(NC(=O)c3ccncc3)cc2CC(=O)N([C@H](C)CO)C[C@H]1C,inactive
4,C[C@@H]1CCCCO[C@H](CN(C)Cc2ccc(C(F)(F)F)cc2)[C@@H](C)CN([C@@H](C)CO)C(=O)c2cc(NC(=O)CCC(F)(F)F)ccc2O1,inactive
5,C[C@@H]1CN([C@@H](C)CO)C(=O)c2c(c3ccccc3n2C)-c2ccccc2CO[C@@H]1CN(C)Cc1ccc(-c2ccccc2)cc1,inactive
6,C[C@@H]1CN([C@H](C)CO)C(=O)c2cc(NS(=O)(=O)c3ccc(F)cc3)ccc2O[C@@H](C)CCCCO[C@H]1CN(C)Cc1ccc(C(F)(F)F)cc1,inactive
7,COc1ccc(S(=O)(=O)Nc2ccc3c(c2)C(=O)N([C@H](C)CO)C[C@@H](C)[C@H](CN(C)C(=O)CCC(F)(F)F)OCCCC[C@@H](C)O3)cc1,inactive
8,COc1ccc(C#Cc2ccc3c(c2)[C@]2(C(=O)N3)[C@H](c3ccc(OCCO)cc3)N3[C@H](c4ccccc4)[C@H](c4ccccc4)OC(=O)[C@H]3[C@@H]2C(=O)N2CCN(c3ncccn3)CC2)cc1,inactive
9,C[C@@H]1CN([C@@H](C)CO)C(=O)c2cc(NC(=O)NC3CCCCC3)ccc2O[C@H]1CN(C)Cc1ccc(Oc2ccccc2)cc1,inactive
10,C[C@@H]1CCCCO[C@H](CN(C)C(=O)Nc2cccc3ccccc23)[C@H](C)CN([C@H](C)CO)C(=O)c2cc(NS(=O)(=O)c3ccc(F)cc3)ccc2O1,active
11,C=CCN1C(=O)[C@]2(O[C@H](CCO)[C@@H]([Si](C)(C)c3ccc(OC)cc3)[C@@H]2C)c2cc(N3C(=O)c4cccc5cccc3c45)ccc21,active
12,COc1ccc(CN(C)C[C@H]2OCCCC[C@H](C)Oc3ccc(NC(=O)Nc4ccc(C(F)(F)F)cc4)cc3C(=O)N([C@H](C)CO)C[C@@H]2C)cc1,active
13,C[C@@H]1CN([C@H](C)CO)C(=O)Cc2cc(NS(=O)(=O)c3cn(C)cn3)ccc2O[C@@H]1CN(C)C(=O)NC1CCCCC1,inactive
14,C[C@@H]1CN([C@@H](C)CO)C(=O)CCCn2cc(nn2)CO[C@H]1CN(C)S(=O)(=O)c1ccc(Oc2ccccc2)nc1,inactive
15,O=C(O)C=CC=Cc1ccccc1,inactive
16,C[C@@H]1CN([C@@H](C)CO)C(=O)c2cc(NC(=O)c3ccccc3)ccc2O[C@@H](C)CCCCO[C@H]1CN(C)CC1CCCCC1,active
17,C[C@@H]1CCCCO[C@@H](CN(C)Cc2ccccc2)[C@@H](C)CN([C@H](C)CO)C(=O)c2cc(NS(=O)(=O)c3ccc(Cl)cc3)ccc2O1,inactive
18,C[C@@H]1CN([C@@H](C)CO)C(=O)c2cc(NC(=O)CCN3CCOCC3)ccc2O[C@@H]1CN(C)S(=O)(=O)c1ccccc1,inactive
19,Cl.N=C(N)NCCCC(N)C(=O)O (stereo not given),inactive
20,C[C@@H]1CCCCO[C@H](CN(C)C(=O)Nc2ccc(C(F)(F)F)cc2)[C@H](C)CN([C@@H](C)CO)C(=O)c2cc(NS(=O)(=O)c3ccc(F)cc3)ccc2O1,active
21,C[C@@H]1CN([C@@H](C)CO)C(=O)Cc2cc(NC(=O)NC3CCCCC3)ccc2O[C@H]1CN(C)S(=O)(=O)c1cn(C)cn1,inactive
